# Active and inactive are the calls of the source. Unless noted, how the calls were made is not given here.
# What was measured:
# [1] = test system: Wnt5a (protein binding on small-molecule microarray); test: small molecules binding Wnt5a protein – biophysical, small-molecule microarray, 635/667 nm fluorescence, primary screen (AID 1142); settings: 635 nm fluorescence, higher = more signal;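 further: fluorescence read at 667 nm with signal to noise per printed feature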
# [2] = ATP-based viability of Huh7 replicon cells – cell-based, CellTiter-Glo luminescence, basal, 48 h, cytotoxicity control for HCV replication inhibitor project, primary screen (AID 1143); settings: higher = more signal, called active from +8 up or from −8 down;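 further: Huh7 hepatoma cells carrying a hepatitis C replication reporter with no stimulus; test concentration not given here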
# [3] = Pseudomonas biofilm growth suppression – PAO1 strain, BacTiter-Glo luminescence, LB-PBS, primary screen (AID 1144); settings: P. aeruginosa PAO1 biofilm, 12 h, higher = more signal
# [4] = basal CRE-LacZ reporter activity in PC12 – cell-based, unstimulated, primary screen (AID 1145); settings: no forskolin, luminescence, 4.5 h, higher = more signal, called active from +8 up or from −8 down
# [5] = forskolin-driven CRE-LacZ activity in PC12 – cell-based, CRE-LacZ reporter, forskolin-stimulated, primary screen (AID 1146); settings: luminescence, 4.5 h, higher = more signal, called active from +8 up or from −8 down;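 further: PC12 cells with 6xCRE LacZ reporter stimulated by forskolin 10 µM; beta-galactosidase reporter signal reflecting CREB driven transcription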
# [6] = target: Streptavidin (Streptomyces avidinii) (UniProt P22629); test: compounds binding control protein streptavidin – biophysical, small-molecule microarray, 635/667 nm fluorescence, artefact control for SMM compound annotation, primary screen (AID 1147); settings: higher = more signal;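 further: signal reflects streptavidin binding to arrayed compounds as a control protein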
# [7] = probe aInhba binding on compound microarray – biochemical, small-molecule microarray, 635/667 nm fluorescence, primary screen (AID 1148); settings: higher = more signal;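 further: score merges 667nm spot fluorescence with signal-to-noise for antibody binding to printed compounds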
# Torsin-1A (Homo sapiens) [8] = target: Torsin-1A (Homo sapiens) (UniProt O14656); test: TOR1A wild-type binding on microarray – cell lysate, small-molecule microarray, lysate, 635/667 nm, primary screen (AID 1149); settings: COS7 hTOR1A-WT lysate, 635 nm fluorescence, higher = more signal
# Torsin-1A (Homo sapiens) [9] = target: Torsin-1A (Homo sapiens) (UniProt O14656); test: torsin A mutant lysate binding on microarrays – cell lysate, small-molecule microarray, COS7 lysate, 635/667 nm fluorescence, primary screen (AID 1150); settings: COS7 hTOR1A mutant lysate, 635 nm fluorescence, higher = more signal;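 further: score pools 667 nm emission and signal to noise measuring lysate protein binding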
# [10] = test system: Sonic hedgehog protein (Shh); test: Sonic hedgehog microarray binding compounds – biochemical, small-molecule microarray, 635/667 nm fluorescence, primary screen (AID 1151); settings: 635 nm fluorescence, higher = more signal;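 further: Shh protein binding to compounds spotted on small-molecule microarray slides; score combines spot fluorescence intensity with signal-to-noise across triplicate slides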
# [11] = optical density shifts of acrAB sulA E. coli – strain DRC41, OD650, 48 h, E. coli filamentation inducer project, primary screen (AID 1152); settings: higher = more signal, called active from +8 up or from −8 down;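 further: E. coli MC1000 strain DRC41 lacking acrAB efflux pump and sulA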
# [12] = probe aLefty1 binding on compound microarray – biochemical, small-molecule microarray, 635/667 nm fluorescence, primary screen (AID 1153); settings: higher = more signal;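 further: score merges spot fluorescence with signal-to-noise ratio from the scanned slide images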
# [13] = plasmodial surface anion channel blockers, osmotic lysis – cell-based, P. falciparum Indochina, OD700, 1 h, primary screen (AID 1154); settings: P. falciparum Indochina infected RBC osmotic lysis, higher = more signal, called active from +8 up or from −8 down
# [14] = plasmodial surface anion channel blockers, osmotic lysis – cell-based, P. falciparum Indochina, OD700, 2 h, primary screen (AID 1155);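 further: lysis reports solute entry through the parasite surface anion channel PSAC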; settings: P. falciparum Indochina infected erythrocytes, higher = more signal, called active from +8 up or from −8 down
# [15] = changes in parasitized red cell lysis, either direction – P. falciparum Indochina, OD700, 3 h, PSAC antagonist project, primary screen (AID 1156); settings: P. falciparum-infected erythrocytes, osmotic lysis, higher = more signal, called active from +8 up or from −8 down
# [16] = plasmodial surface anion channel blockers, osmotic lysis – cell-based, P. falciparum Indochina, OD700, 18 h, primary screen (AID 1157); settings: P. falciparum Indochina infected erythrocytes, osmotic lysis OD700, 18 h; higher = more signal, called active from +8 up or from −8 down
# [17] = S6 kinase pathway phospho-S6 level changes – cell-based, A549, cytoblot, luminescence, serum-stimulated, primary screen (AID 1158); settings: 5 h, higher = more signal;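 further: serum-stimulated A549 lung adenocarcinoma cells; signal is phosphorylated S6 detected by cytoblot immunostaining with HRP secondary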
# [18] = target: NADPH oxidase 2 (Homo sapiens) (UniProt P04839); test: compounds shifting NOX2 Amplex Red fluorescence – cell-based, HEK293-NOX2, PMA-stimulated, NOX inhibitor project, primary screen (AID 1159); settings: 45 min, higher = more signal, called active from +8 up or from −8 down; further: test concentration not given here
# [19] = target: NADPH oxidase 4 (Homo sapiens) (UniProt Q9NPH5); test: compounds shifting NOX4 Amplex Red fluorescence – cell-based, HEK293-NOX4, tetracycline-induced, NOX inhibitor project, primary screen (AID 1160); settings: HEK293-NOX4, Amplex Red H2O2 fluorescence, 45 min; higher = more signal, called active from +8 up or from −8 down
# [20] = target: NADPH oxidase 5 (Homo sapiens) (UniProt Q96PH1); test: compounds shifting NOX5 Amplex Red fluorescence – cell-based, HEK293-NOX5, NOX inhibitor project, primary screen (AID 1161); settings: HEK293-NOX5, ionomycin, 45 min, higher = more signal
# NADPH oxidase 5 (Homo sapiens), sequence (Q96PH1 whole entry, looked up): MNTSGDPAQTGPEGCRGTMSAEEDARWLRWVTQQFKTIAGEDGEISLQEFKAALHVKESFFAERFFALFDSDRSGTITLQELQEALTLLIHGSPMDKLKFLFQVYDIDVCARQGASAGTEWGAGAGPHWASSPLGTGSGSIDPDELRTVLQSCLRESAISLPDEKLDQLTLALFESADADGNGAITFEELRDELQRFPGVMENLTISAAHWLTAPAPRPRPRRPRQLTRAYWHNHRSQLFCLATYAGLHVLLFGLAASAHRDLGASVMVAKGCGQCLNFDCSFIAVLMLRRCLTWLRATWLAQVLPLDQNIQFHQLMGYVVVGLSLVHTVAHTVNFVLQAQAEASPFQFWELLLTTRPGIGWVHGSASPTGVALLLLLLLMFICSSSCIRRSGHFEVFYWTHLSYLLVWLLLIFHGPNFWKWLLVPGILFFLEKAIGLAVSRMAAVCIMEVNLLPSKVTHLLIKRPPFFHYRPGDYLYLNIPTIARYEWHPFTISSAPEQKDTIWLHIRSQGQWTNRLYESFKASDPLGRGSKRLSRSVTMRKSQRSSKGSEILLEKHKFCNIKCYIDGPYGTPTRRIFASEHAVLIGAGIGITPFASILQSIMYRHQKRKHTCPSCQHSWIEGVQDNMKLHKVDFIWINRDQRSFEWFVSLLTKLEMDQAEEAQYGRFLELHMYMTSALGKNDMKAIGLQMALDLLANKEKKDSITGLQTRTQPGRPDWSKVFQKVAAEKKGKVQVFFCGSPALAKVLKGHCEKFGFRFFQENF
# NADPH oxidase 4 (Homo sapiens), sequence (Q9NPH5 whole entry, looked up): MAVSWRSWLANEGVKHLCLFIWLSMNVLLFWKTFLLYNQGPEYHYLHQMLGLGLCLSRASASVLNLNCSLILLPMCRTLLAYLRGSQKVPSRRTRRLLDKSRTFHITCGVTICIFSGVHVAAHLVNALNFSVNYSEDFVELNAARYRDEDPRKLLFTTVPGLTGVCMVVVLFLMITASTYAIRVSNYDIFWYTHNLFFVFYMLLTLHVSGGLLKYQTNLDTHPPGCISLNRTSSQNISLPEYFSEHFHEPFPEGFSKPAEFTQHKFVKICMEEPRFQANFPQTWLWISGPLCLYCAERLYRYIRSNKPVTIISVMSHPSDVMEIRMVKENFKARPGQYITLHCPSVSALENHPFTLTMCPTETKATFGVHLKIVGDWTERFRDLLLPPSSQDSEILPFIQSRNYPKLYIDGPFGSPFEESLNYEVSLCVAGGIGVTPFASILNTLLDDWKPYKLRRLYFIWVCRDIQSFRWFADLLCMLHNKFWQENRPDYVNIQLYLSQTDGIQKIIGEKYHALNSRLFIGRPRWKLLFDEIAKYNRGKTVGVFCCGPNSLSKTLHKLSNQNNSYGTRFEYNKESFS
# NADPH oxidase 2 (Homo sapiens), sequence (P04839 whole entry, looked up): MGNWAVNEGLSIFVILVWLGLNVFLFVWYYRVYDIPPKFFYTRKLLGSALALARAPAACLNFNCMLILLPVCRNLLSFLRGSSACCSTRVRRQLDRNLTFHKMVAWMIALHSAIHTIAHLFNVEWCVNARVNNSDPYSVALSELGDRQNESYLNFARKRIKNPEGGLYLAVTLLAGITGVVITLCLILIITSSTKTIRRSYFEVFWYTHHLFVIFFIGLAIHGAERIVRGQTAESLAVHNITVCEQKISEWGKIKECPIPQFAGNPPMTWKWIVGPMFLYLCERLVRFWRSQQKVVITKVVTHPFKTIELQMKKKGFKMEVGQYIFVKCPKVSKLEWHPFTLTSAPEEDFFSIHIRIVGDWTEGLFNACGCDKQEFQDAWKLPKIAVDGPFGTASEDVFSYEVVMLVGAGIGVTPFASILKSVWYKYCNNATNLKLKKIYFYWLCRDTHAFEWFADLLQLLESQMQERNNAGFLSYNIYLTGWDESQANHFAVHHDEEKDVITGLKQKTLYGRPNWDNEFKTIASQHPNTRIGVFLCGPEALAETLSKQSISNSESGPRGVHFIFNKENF
# Streptavidin (Streptomyces avidinii), sequence (P22629 whole entry, looked up): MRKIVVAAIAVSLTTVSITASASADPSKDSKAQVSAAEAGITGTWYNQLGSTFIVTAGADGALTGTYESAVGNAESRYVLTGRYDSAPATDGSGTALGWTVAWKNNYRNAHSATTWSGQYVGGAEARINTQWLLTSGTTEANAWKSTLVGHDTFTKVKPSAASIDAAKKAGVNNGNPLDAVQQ
# Torsin-1A (Homo sapiens), sequence (O14656 whole entry, looked up): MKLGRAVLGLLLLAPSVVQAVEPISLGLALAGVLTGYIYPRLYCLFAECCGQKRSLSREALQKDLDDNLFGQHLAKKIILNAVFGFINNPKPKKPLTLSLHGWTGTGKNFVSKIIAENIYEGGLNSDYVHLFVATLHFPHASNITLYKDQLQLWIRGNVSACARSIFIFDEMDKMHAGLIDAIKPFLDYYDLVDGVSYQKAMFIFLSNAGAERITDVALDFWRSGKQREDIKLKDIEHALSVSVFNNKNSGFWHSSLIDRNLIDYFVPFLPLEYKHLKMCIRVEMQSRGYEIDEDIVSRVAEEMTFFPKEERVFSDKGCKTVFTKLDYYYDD
SMILES,composite z-score [1],z-score [2],z-score [3],z-score [4],z-score [5],composite z-score [6],composite z-score [7],composite z-score (Torsin-1A (Homo sapiens) [8]),composite z-score (Torsin-1A (Homo sapiens) [9]),composite z-score [10],z-score [11],composite z-score [12],z-score [13],z-score [14],z-score [15],z-score [16],z-score [17],z-score [18],z-score [19],z-score [20]
CC1CC/C=C\[C@H]2OC34C=CCN(c5ccc6ccccc6c5)C(=O)[C@H]3N(C(CO)C(C)C)C(=O)[C@@H]4C2C(=O)O1 (stereo not given in full),-0.257,-0.0047 (inactive),1.27 (inactive),-0.0939 (inactive),-0.714 (inactive),-0.217,0.0028,-1.06,-0.477,0.485,-0.488 (inactive),0.245,4.35 (inactive),1.06 (inactive),1.01 (inactive),0.674 (inactive),-0.526,1.49 (inactive),-0.0631 (inactive),1.68
NCCCCCCNC(=O)[C@@H]1C[C@@H]2C(=O)N3CCC[C@H]3C(=O)N2[C@@H]1c1ccc(O)cc1,0.236,-0.118 (inactive),-0.515 (inactive),0.826 (inactive),-0.615 (inactive),1.01,-0.323,0.592,0.513,2,-1.12 (inactive),-0.508,1.67 (inactive),0.026 (inactive),-0.653 (inactive),0.105 (inactive),-0.164,0.162 (inactive),0.116 (inactive),-0.515
CCCCN1CC=CC23O[C@@H]4C=CCOC(=O)[C@@H]4[C@H]2C(=O)N(C(C)CO)[C@@H]3C1=O (stereo not given in full),-0.166,-0.251 (inactive),1.27 (inactive),-0.488 (inactive),0.401 (inactive),-0.78,-0.128,0.0171,-0.241,-0.213,-0.65 (inactive),-0.045,0.596 (inactive),-0.404 (inactive),0.436 (inactive),0.111 (inactive),-0.163,0.953 (inactive),0.56 (inactive),1.51
COc1ccc(CCNC(=O)[C@@]2(Sc3ccc(C)cc3)CC(=O)N(Cc3cc(C(F)(F)F)cc(C(F)(F)F)c3)[C@@H]2c2ccc(CO)cc2I)cc1,-0.466,-0.73 (inactive),-0.623 (inactive),-0.554 (inactive),1.05 (inactive),0.762,0.0184,0.579,-0.145,0.697,0.0818 (inactive),0.0509,10.5 (active),1.25 (inactive),-0.459 (inactive),0.132 (inactive),0.179,1.15 (inactive),-1.07 (inactive),0.562
CC(C)(C)OC(=O)CC[C@]1(C(=O)O)N=C(c2ccc(OCCCO)cc2)O[C@H]1c1ccccc1CN=[N+]=[N-],0.108,0.109 (inactive),0.618 (inactive),-1.09 (inactive),-1.7 (inactive),-0.247,0.0074,-0.61,-0.13,-0.533,0.59 (inactive),0.0355,16.3 (active),1.36 (inactive),0.0614 (inactive),0.594 (inactive),0.172,0.433 (inactive),1.01 (inactive),1
COC(=O)[C@@]1(Cc2ccc(F)cc2)[C@H]2c3cc(C(=O)N4CCCC4)n(CCF)c3C[C@H]2CN1C(=O)c1ccccc1,1.5,-2.28 (inactive),-0.603 (inactive),0.952 (inactive),1.33 (inactive),1.99,1.66,0.103,1.07,-0.462,-0.379 (inactive),2.02,6.17 (inactive),0.237 (inactive),0.423 (inactive),0.715 (inactive),0.563,0.6 (inactive),-0.248 (inactive),-0.159
CC(CO)N1C(=O)[C@@H]2C3C(=O)OCCC/C=C\[C@H]3OC23C=CCN(Cn2nnc4ccccc42)C(=O)[C@@H]13 (stereo not given in full),-0.275,0.39 (inactive),-1.36 (inactive),-0.358 (inactive),-0.691 (inactive),-0.521,-0.024,-1.02,-0.296,0.276,0.822 (inactive),-0.0035,1.03 (inactive),0.132 (inactive),2.14 (inactive),0.502 (inactive),0.282,1.32 (inactive),0.193 (inactive),2.03
O=C1NC(=O)C2C1C=CC(C(O)c1ccc(Br)cc1)N2Nc1ccccn1 (stereo not given),0.336,-0.0358 (inactive),-1.45 (inactive),-0.322 (inactive),0.521 (inactive),0.363,0.126,0.196,0.301,-0.248,-0.325 (inactive),0.5,-0.0691 (inactive),-1.06 (inactive),0.215 (inactive),-1.94 (inactive),0.599,-1.54 (inactive),-2.6 (inactive),-1.93
O=c1cccc(-c2cccc(Cl)c2)o1,0.0303,-1.07 (inactive),0.96 (inactive),0.631 (inactive),-1.05 (inactive),0.244,0.0047,0.34,0.617,-0.215,0.457 (inactive),-0.0057,25.8 (active),10.2 (active),-0.51 (inactive),1.27 (inactive),-0.717,-0.16 (inactive),-1.92 (inactive),-0.541
